# Test results reported in PubChem BioAssay AID588397 (National Center for Advancing Translational Sciences (NCATS), 2011).
# About 1,000 (77%) of roughly 1,300 compounds were called active. Another 7% or so got no clear call; they are omitted. So high a share suggests a set chosen from earlier hits. Some of the results follow. A number with no mark means an inactive call. Calls follow the shape of the dose curve; as a rule, active = well fitted inhibition curve with a large enough effect; inconclusive = small, poorly fitted or top-dose-only effect; inactive = no such curve, though single readings can be large or run the other way.
# Assay: qHTS of small molecules that selectively kill Giardia lamblia: Hit Validation.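 Also: viability measured as ATP content by luminescence so killing lowers signal; trophozoites exposed to compounds for 48 h anaerobically at 37 °C; nearly all actives have a fitted effect of over 65% in size.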
# Conditions: Giardia lamblia trophozoite viability, dose-response; series mostly up to 38.3 µM; activity change, negative = killing: at the top concentration
# In short: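 Luminescence from cellular ATP indicates surviving trophozoites (100 cells/well) following 48 hrs anaerobic compound treatment at 37 deg C; signal develops 15-30 min at room temperature.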
# % is scaled to controls: 0 for no effect and ±100 for the full control effect; potency is read from the fitted curve at half-maximal effect.
SMILES,Potency,"activity change, negative = killing"
COc1cc(NC(=O)c2ccc([N+](=O)[O-])o2)ccc1NC(=O)c1cccs1,0.818 µM (active),
COc1ccc(CNC(=O)CSc2ccsc2[N+](=O)[O-])cc1,1.63 µM (active),
Cc1onc(-c2ccccc2)c1C(=O)Nc1ncc([N+](=O)[O-])s1,0.579 µM (active),
O=[N+]([O-])c1cc(/C=N/Nc2nc(N3CCCCC3)nc(N3CCCCC3)n2)ccc1O,6.5 µM (active),
O=C(NNC(=O)c1ccc([N+](=O)[O-])o1)c1ccccc1,0.516 µM (active),
CCN(CC)CCCNc1nc2ccccc2c2[nH]c3ccc(OC)cc3c12,0.183 µM (active),
O=C(O)c1cc2ccccc2c(N=Nc2cccnc2)c1O,2.05 µM (active),
O=C1c2ccccc2C(=O)c2c1ccc1c(=O)n(C3CCCCC3)[nH]c21,2.31 µM (active),
CC(=O)NC(Cc1ccccc1F)C(=O)NC1CCN(c2ncccc2[N+](=O)[O-])CC1 (centres undefined),2.31 µM (active),
COc1ccc(S(=O)(=O)N2CCCCC2)cc1NC(=O)c1ccc([N+](=O)[O-])o1,1.45 µM (active),
C(=C\c1cnc2ccccc2n1)/c1ccc2c(c1)OCO2,2.31 µM (active),
O=C(CSc1ccc(Cl)cc1)N/N=C/c1ccc([N+](=O)[O-])o1,0.818 µM (active),
CCOC(=O)c1ccc(NS(C)(=O)=O)cc1,,-33.5%
CCc1cccc(N=c2c([N+](=O)[O-])nn(-c3ccc(Cl)cc3)n2O)c1,1.45 µM (active),
O=C(N/N=C/c1ccc([N+](=O)[O-])o1)c1cn(-c2ccccc2)nc1-c1ccc(Cl)cc1,1.03 µM (active),
C#CCCOC(=O)Nc1ccccc1,,-5.13%
Cc1ccccc1Cn1nnc2c1C(=O)c1ccccc1C2=O,2.9 µM (active),
Cc1ccc(C)c(-c2nnc(NC(=O)c3ccc([N+](=O)[O-])o3)o2)c1,0.516 µM (active),
COCCNC(=O)/C(C#N)=C/c1ccc(O)c([N+](=O)[O-])c1,4.6 µM (active),
CCOC(=O)N/N=C\c1ccc([N+](=O)[O-])s1,4.1 µM (active),
COC(=O)c1ccc(Nc2ccc3nonc3c2[N+](=O)[O-])cc1,2.05 µM (active),
CC1(C)CC(N=c2cc(-c3ccccc3)oc3ccc(Cl)cc23)CC(C)(C)N1,0.65 µM (active),
CN(C)c1ccc(N=Nc2ccccc2C(=O)O)cc1,0.29 µM (active),
COc1ccc2nc(NC(=O)c3ccc([N+](=O)[O-])o3)sc2c1,0.918 µM (active),

SMILES,Potency,"activity change, negative = killing"
O=C(Nc1ccc(S(=O)(=O)N2CCOCC2)cc1)c1ccc([N+](=O)[O-])o1,1.45 µM (active),
N/C(=N\N=Cc1ccc2c(c1)OCO2)NN=Cc1ccc2c(c1)OCO2,4.1 µM (active),
Cc1cc(C(=O)COc2cccnc2[N+](=O)[O-])c(C)n1Cc1ccco1,0.65 µM (active),
Cc1ccccc1NCC(=O)N/N=C\c1ccc([N+](=O)[O-])s1,3.26 µM (active),
CC(C)c1ccc(N=c2c([N+](=O)[O-])nn(-c3ccc4c(c3)OCCO4)n2O)cc1,2.05 µM (active),
Cc1ccc([N+](=O)[O-])cc1NC(=O)C1CCN(S(C)(=O)=O)CC1,,-23.7%
Cc1ccc(C(CC(=O)O)NC(=O)c2ccc(S(=O)(=O)N3CC(C)OC(C)C3)cc2)cc1 (centres undefined),,-5.13%
O=C(c1ccc([N+](=O)[O-])o1)N1CCOCC1,1.83 µM (active),
COc1ccc(-n2nc([N+](=O)[O-])c(=NCc3ccc4c(c3)OCO4)n2O)cc1,14.5 µM (active),
O=c1[nH]c2cccnc2n1-c1ccc([N+](=O)[O-])cc1,1.83 µM (active),
COC1C(OC(=O)/C=C/C=C/C=C/C=C/C(=O)O)CCC2(CO2)C1C1(C)OC1CC=C(C)C (centres undefined) (tested in a mixture with another compound),0.0015 µM (active),
O=C(Nc1cccc2ccccc12)c1ccc([N+](=O)[O-])s1,2.05 µM (active),
CCc1ccc2nc3sc(C(=O)O)cc3cc2c1,10.3 µM (active),
Cc1noc(/C=C/c2cccnc2)c1[N+](=O)[O-],8.18 µM (active),
Cc1nc(CS(=O)(=O)c2ccc(Cl)cc2)sc1C(=O)O,,7.64%
CCOC(=O)c1c(C)[nH]c(C)c1S(=O)(=O)N1CCN(c2ccc([N+](=O)[O-])cc2)CC1,7.29 µM (active),
CN(C)c1ccc(C2Nc3cccc4cccc(c34)N2)cc1,3.65 µM (active),
CCCCCCSc1ccc([C@H]2N[C@@](Cc3ccccc3)(C(=O)OC)[C@H]3C(=O)N(C)C(=O)[C@@H]23)cc1,,-9.35%
Cc1cc(C)cc(Oc2ccc(NC(=O)C3CC=CCC3C(=O)O)cc2)c1 (centres undefined),1.3 µM (active),
O=C(/C=C/c1cccnc1)/C=C/c1cccnc1,18.3 µM (active),
CCN1C[C@@H]2[C@@H]3C(=O)N(Cc4ccccc4)C(=O)[C@@H]3[C@](C)(C1=O)N2C(=O)c1ccccc1,,-13.9%
N#Cc1ccc(-c2c(-c3ccccc3)ncc3cc(F)ccc23)cc1,,-18.6%
COc1ccc(-n2nc([N+](=O)[O-])c(=NCCCN3CCCC3=O)n2O)cc1,2.05 µM (active),
O=C(Nc1ccc(N2CCCCC2)cc1)c1ccc([N+](=O)[O-])o1,3.26 µM (active),

SMILES,Potency,"activity change, negative = killing"
O=C(NCCO)c1ccc2c3n(nc2c1)-c1ccccc1CO3,3.26 µM (active),
Cc1ccc(C(=O)N/N=C/c2ccc([N+](=O)[O-])s2)cc1,1.03 µM (active),
COC(=O)[C@@]1(Cc2ccc(OC)cc2)[C@H]2c3cc(C(=O)N4CCCC4)n(CCn4cc([N+](=O)[O-])nc4C)c3C[C@H]2CN1C(=O)c1ccccc1,0.206 µM (active),
O=[N+]([O-])c1nn(-c2ccccc2)n(O)c1=NC1CCN(Cc2ccccc2)CC1,0.365 µM (active),
O=C(Nc1ccc(-c2cn3ccsc3n2)cc1)C1CC1,3.26 µM (active),
COc1ccc(-n2nc([N+](=O)[O-])c(=NCc3cccnc3)n2O)cc1,2.59 µM (active),
NC(=S)N/N=C1\c2ccccc2-c2c(C(=O)O)cccc21,,-2.7%
O=C(O)c1cccc(CN2C(=O)S/C(=C/c3ccccc3[N+](=O)[O-])C2=O)c1,,-35.3%
CC(=O)Nc1nc(-c2cc([N+](=O)[O-])cs2)cs1,1.16 µM (active),
Cc1ccc([N+](=O)[O-])c(C(=O)Nc2cccnc2Cl)c1,,-9.71%
COc1cc(C(=O)/C=C/c2cccnc2)c([N+](=O)[O-])cc1OC,4.6 µM (active),
CCN1CCN(c2ccc(NC(=O)c3ccc([N+](=O)[O-])o3)cc2Cl)CC1,0.729 µM (active),
N#C/C(=C/c1ccc(O)c([N+](=O)[O-])c1)C(=O)Nc1ccccc1,3.26 µM (active),
O=C1OC(CN(Cc2ccccc2)Cc2ccccc2)CN1N=Cc1ccc([N+](=O)[O-])o1 (centres undefined),0.65 µM (active),
O=C(NC12CC3CC(CC(C3)C1)C2)c1ccc([N+](=O)[O-])o1,1.03 µM (active),
CC(C)Cn1c(=S)[nH]c2cc(C(=O)NCc3ccccc3F)ccc2c1=O,,2.52%
O=[N+]([O-])c1ccc(CN2CCN(c3ccc(F)cc3)CC2)o1,1.03 µM (active),
CCOC(=O)c1c(NC(=O)CS(=O)(=O)c2cn(CC)c3ccccc23)sc2c1CCCCC2,,1.17%
O=[N+]([O-])c1nn(-c2ccc(Cl)cc2)n(O)c1=NCc1ccncc1,3.65 µM (active),
c1ccc(CNc2ncnc3ccccc23)cc1,,8.27%
COc1cc(NC(=O)c2ccc([N+](=O)[O-])o2)ccc1NC(=O)c1ccco1,0.579 µM (active),
COc1ccc(-c2ncn(CCC#N)c2[N+](=O)[O-])cc1,0.206 µM (active),
Cc1ccccc1/C=N/Nc1ccnc2cc(Cl)ccc12,0.326 µM (active),
CCN(CC)CCCC(C)Nc1cc(/C=C/c2ccccc2Cl)nc2cc(Cl)ccc12 (centres undefined),3.26 µM (active),

SMILES,Potency,"activity change, negative = killing"
CC(C)C[C@H](NC(=O)c1[nH]cnc1C(=O)N[C@H](C)c1ccccc1)C(=O)OCc1ccccc1,,-11.2%
COc1ccc(OCc2cc(C(=O)N(C)Cc3cc(C4CC4)n[nH]3)no2)c(Cl)c1,,-16.1%
Cc1ncc([N+](=O)[O-])n1CCOC(=O)c1ccccc1,1.03 µM (active),
O=C1C2C3C=CC(C3)C2C(=O)N1Nc1ccc([N+](=O)[O-])cc1[N+](=O)[O-] (centres undefined),4.1 µM (active),
O=C(COc1cccnc1[N+](=O)[O-])Nc1ccc(Cl)cc1F,1.83 µM (active),
O=C(NN1C(=O)c2ccccc2NC1c1ccc([N+](=O)[O-])o1)c1ccc([N+](=O)[O-])cc1 (centres undefined),2.05 µM (active),
Cc1ccc(CNC(=O)c2cc(-c3ccccc3C)n(CC3CC(c4cccc([N+](=O)[O-])c4)=NO3)n2)cc1 (centres undefined),2.9 µM (active),
O=[N+]([O-])c1c(Nc2ccc(Br)cc2)ccc2nonc12,2.9 µM (active),
O=C(NCC(c1ccco1)N1CCCC1)c1ccc(S(=O)(=O)Nc2ccccc2Cl)cc1 (centres undefined),,-15.3%
CC(=O)c1ccc(NC(=O)CSc2ccsc2[N+](=O)[O-])cc1,0.918 µM (active),
O=C1c2cc(F)ccc2-n2c1nc1ccccc1c2=O,1.83 µM (active),
O=C(COc1ccccc1)N/N=C/c1ccc([N+](=O)[O-])o1,0.46 µM (active),
O=C(COc1cccnc1[N+](=O)[O-])NCCc1ccc(Cl)cc1,3.65 µM (active),
O=C(N/N=C/c1ccc([N+](=O)[O-])o1)C(O)c1ccccc1 (centres undefined),4.1 µM (active),
Cc1ccc(N=Nc2c(O)ccc3n[nH]nc23)cc1,3.65 µM (active),
Cc1ccc(NC(C)C(=O)N/N=C/c2ccc([N+](=O)[O-])s2)cc1 (centres undefined),2.9 µM (active),
CCn1cc(-c2cc(C(=O)O)c3ccccc3n2)cn1,5.16 µM (active),
COc1ccc(-c2nc(CSCC(=O)NC3CCCC3)c(C)o2)cc1OC,,-30.1%
COc1ccc(S(=O)(=O)Nc2c(O)c3ccccc3oc2=O)cc1,,-9.08%
Cc1ccc(NC(=S)N/N=C/c2ccc([N+](=O)[O-])s2)cc1,2.31 µM (active),
CN(C)S(=O)(=O)c1ccc(N2CCCC2)c(C(=O)N2CCN(c3ccc([N+](=O)[O-])cc3)CC2)c1,1.83 µM (active),
O=[N+]([O-])c1nn(-c2ccccc2)[n+]([O-])c1N1CCN(c2ccccc2)CC1,1.3 µM (active),
